In paper PMC11006913:

These sequences were tested against NKX2-5 (Homo sapiens, UniProt P52952 125-210, R139K) (assay: PBM; 200 nM protein, PBS). Settings: dsDNA, one strand shown.
Sequence of NKX2-5 (P52952 125-210 R139K): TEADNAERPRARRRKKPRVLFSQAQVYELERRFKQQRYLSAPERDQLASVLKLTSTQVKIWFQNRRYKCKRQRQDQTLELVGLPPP

Row | Sequence | binding signal
1 | CCTCTTGA | 12.5 upbm affinity estimate (log intensity, higher = more binding, comparable within an allelic series)
2 | ATAATGGG | 10.9 upbm affinity estimate (log intensity, higher = more binding, comparable within an allelic series)
3 | CCTCTTAA | 12.3 upbm affinity estimate (log intensity, higher = more binding, comparable within an allelic series)
4 | AAGTGGTC | 12.6 upbm affinity estimate (log intensity, higher = more binding, comparable within an allelic series)
5 | TCAAGTGA | 12.5 upbm affinity estimate (log intensity, higher = more binding, comparable within an allelic series)
6 | CTCAAGTA | 12.7 upbm affinity estimate (log intensity, higher = more binding, comparable within an allelic series)
7 | ACTTGAGA | 12.3 upbm affinity estimate (log intensity, higher = more binding, comparable within an allelic series)
8 | CACTTGAA | 13.2 upbm affinity estimate (log intensity, higher = more binding, comparable within an allelic series)
9 | CCGACCTC | 8.77 upbm affinity estimate (log intensity, higher = more binding, comparable within an allelic series)
10 | CTGGCCAG | 8.81 upbm affinity estimate (log intensity, higher = more binding, comparable within an allelic series)
11 | TACCGGTA | 8.84 upbm affinity estimate (log intensity, higher = more binding, comparable within an allelic series)
12 | ATCGGTGG | 8.85 upbm affinity estimate (log intensity, higher = more binding, comparable within an allelic series)
13 | CTCTTAAG | 12.3 upbm affinity estimate (log intensity, higher = more binding, comparable within an allelic series)
14 | ACACTTGA | 13 upbm affinity estimate (log intensity, higher = more binding, comparable within an allelic series)
15 | CGTGCGGC | 8.72 upbm affinity estimate (log intensity, higher = more binding, comparable within an allelic series)
16 | AGTACTTG | 12.5 upbm affinity estimate (log intensity, higher = more binding, comparable within an allelic series)
17 | ACACTTCA | 12.3 upbm affinity estimate (log intensity, higher = more binding, comparable within an allelic series)
18 | ACGGCCTG | 8.92 upbm affinity estimate (log intensity, higher = more binding, comparable within an allelic series)
19 | GTACTTCA | 12.5 upbm affinity estimate (log intensity, higher = more binding, comparable within an allelic series)
20 | AGTCCGGG | 9.14 upbm affinity estimate (log intensity, higher = more binding, comparable within an allelic series)

Row | Sequence | binding signal
21 | AAGTGGAC | 12.5 upbm affinity estimate (log intensity, higher = more binding, comparable within an allelic series)
22 | CGGTCGGC | 8.67 upbm affinity estimate (log intensity, higher = more binding, comparable within an allelic series)
23 | CCGACGCC | 8.82 upbm affinity estimate (log intensity, higher = more binding, comparable within an allelic series)
24 | AAGTGCCC | 12.4 upbm affinity estimate (log intensity, higher = more binding, comparable within an allelic series)
25 | CACGGGCC | 8.73 upbm affinity estimate (log intensity, higher = more binding, comparable within an allelic series)
26 | CATGCGCC | 8.86 upbm affinity estimate (log intensity, higher = more binding, comparable within an allelic series)
27 | CCACTCGA | 12.5 upbm affinity estimate (log intensity, higher = more binding, comparable within an allelic series)
28 | TACTTGAA | 12.6 upbm affinity estimate (log intensity, higher = more binding, comparable within an allelic series)
29 | CACTTCAA | 12.4 upbm affinity estimate (log intensity, higher = more binding, comparable within an allelic series)
30 | CGTGCACG | 8.84 upbm affinity estimate (log intensity, higher = more binding, comparable within an allelic series)
31 | TAAGTGTA | 12.5 upbm affinity estimate (log intensity, higher = more binding, comparable within an allelic series)
32 | CCGGTGGC | 8.61 upbm affinity estimate (log intensity, higher = more binding, comparable within an allelic series)
33 | CCTGGGCC | 8.72 upbm affinity estimate (log intensity, higher = more binding, comparable within an allelic series)
34 | GCGACGCC | 8.87 upbm affinity estimate (log intensity, higher = more binding, comparable within an allelic series)
35 | CAAGTACC | 12.5 upbm affinity estimate (log intensity, higher = more binding, comparable within an allelic series)
36 | CCAGCCAG | 8.68 upbm affinity estimate (log intensity, higher = more binding, comparable within an allelic series)
37 | CGGTGCAG | 8.83 upbm affinity estimate (log intensity, higher = more binding, comparable within an allelic series)
38 | CACTCGAA | 12 upbm affinity estimate (log intensity, higher = more binding, comparable within an allelic series)
39 | CACTTCAG | 12.4 upbm affinity estimate (log intensity, higher = more binding, comparable within an allelic series)
40 | GTCAAGTA | 12.3 upbm affinity estimate (log intensity, higher = more binding, comparable within an allelic series)
